Screens deposited in PubChem BioAssay by The Scripps Research Institute Molecular Screening Center.
In the library only some 1.3% were active in any assay of this set; here they are far more common.
LYPLA1 inh: LYPLA1 inhibitors, primary screen, counter-screen for PME1 inhibitor project, biochemical, fluorescence polarization, FP-Rh probe ABPP | AID 2174, 2009 | hit rate 0.16% among 320,000 | recombinant LYPLA1 | inhibition, % at 5.9 µM;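 active = inhibition above the mean of all tested compounds plus 3 SD, set per campaign, cut at about 14% in these data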;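 note: inhibitors block serine hydrolase probe labeling of LYPLA1 so polarization falls; 0% = enzyme with DMSO and 100% = wells lacking LYPLA1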
Target sequence (O75608 whole entry, looked up): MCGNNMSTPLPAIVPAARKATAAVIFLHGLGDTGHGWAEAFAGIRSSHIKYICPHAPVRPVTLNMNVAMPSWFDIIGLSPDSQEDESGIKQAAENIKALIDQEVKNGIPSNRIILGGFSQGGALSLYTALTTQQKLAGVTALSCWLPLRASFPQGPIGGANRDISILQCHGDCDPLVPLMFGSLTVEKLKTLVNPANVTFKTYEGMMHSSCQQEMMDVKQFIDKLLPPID
PREPL inh: PREPL enzyme inhibitors, primary screen, biochemical, fluorescence polarization. inhibition, % at 5.96 µM. hit rate 0.68% among 320,000. AID 2751, 2010. recombinant PREPL, fluorescence polarization activity-based probe. Prolyl endopeptidase-like (Homo sapiens), Q4J6C6;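 note: 0% = enzyme with DMSO and 100% = wells lacking enzyme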
PME-1 inh: PME-1 inhibitors via competitive probe labeling, primary screen, biochemical, fluorescence polarization, FP-Rh probe, HTS; AID 2130, 2009; hit rate 0.53% among 320,000; recombinant PME-1; inhibition, % at 5.9 µM;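 active = inhibition above the campaign mean of all compounds plus 3 SD, cut at about 26% in these data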;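 note: competitive labeling of PME-1 active site by serine hydrolase directed probe; 0% = PME-1 with DMSO and 100% = wells lacking PME-1 enzyme; inhibitors block probe labeling so polarization falls and inhibition rises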
Target sequence (Q9Y570 whole entry, looked up): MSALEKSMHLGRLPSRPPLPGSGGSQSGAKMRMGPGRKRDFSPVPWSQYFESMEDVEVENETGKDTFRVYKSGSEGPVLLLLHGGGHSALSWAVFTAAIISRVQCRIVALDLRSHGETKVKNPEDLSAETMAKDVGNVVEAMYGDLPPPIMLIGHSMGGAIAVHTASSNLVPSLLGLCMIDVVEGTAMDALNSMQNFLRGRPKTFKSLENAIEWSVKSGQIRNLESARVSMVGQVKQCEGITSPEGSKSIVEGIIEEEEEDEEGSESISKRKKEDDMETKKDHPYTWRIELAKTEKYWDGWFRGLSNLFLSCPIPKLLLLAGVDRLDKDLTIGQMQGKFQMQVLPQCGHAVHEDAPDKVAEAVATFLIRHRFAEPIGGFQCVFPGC
Fam108B inh: mouse Fam108B serine hydrolase inhibitors, primary screen, counter-screen for RBBP9 inhibitor project, biochemical, fluorescence polarization | recombinant Fam108B, FP-Rh probe fluorescence polarization | inhibition, % at 9.51 µM | hit rate 0.33% among 300,000;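 active = inhibition above the screen mean inhibition plus 3 SD, computed separately per campaign, cut at about 18% in these data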;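 note: inhibitors lower polarization as less probe binds the enzyme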
LYPLA2 counter: LYPLA2 inhibitors, primary screen, counter-screen for PME1 inhibitor project, biochemical, fluorescence polarization, FP-Rh probe ABPP; recombinant LYPLA2; hit rate 0.38% among 320,000; AID 2177, 2009; Acyl-protein thioesterase 2 (Homo sapiens), O95372; inhibition, % at 5.9 µM;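 active = inhibition above the screen-wide mean plus 3 SD, limit set per campaign, cut at about 26% in these data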;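 note: 0% = LYPLA2 with DMSO and 100% = wells lacking LYPLA2 enzyme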
PREPL confirm: human PREPL enzyme inhibitors, confirmation, biochemical, fluorescence polarization. recombinant PREPL, fluorescence polarization activity probe. hit rate 67% among 2,000. inhibition, % at 5.96 µM. shares compounds with PREPL inh;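 note: 0% = protein with DMSO and 100% = wells lacking protein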
Numbers without * were called inactive; x = no result given. Cut-off read from the data, not from the text of the source, unless noted: active = inhibition above about 43%; inactive = the rest.

SMILES | LYPLA1 inh | PREPL inh | PME-1 inh | Fam108B inh | LYPLA2 counter | PREPL confirm
CN(C)S(=O)(=O)c1cccc(NC(=S)NC(=O)C2CCCCC2)c1 | -1 | 0 | 0 | -2 | 5 | x
O=C(CCn1c(=O)[nH]c2ccsc2c1=O)N1CCN(c2cccc(Cl)c2)CC1 | 4 | 18 | 4 | 3 | 9 | x
CSc1ccc2c(c1)N(CCC1CCCCN1C)c1ccccc1S2 (configuration not stated) | 1 | 48* | 1 | 7 | 3 | 51*
CC(C)N(c1ccccc1)c1ccc(NC(=O)COC(=O)CCN2C(=O)c3cccc([N+](=O)[O-])c3C2=O)cc1 | -6 | 59* | 6 | 9 | 4 | 60*
COCCN1C(=O)C(=O)/C(=C(/O)c2ccc(S(=O)(=O)N3CCOCC3)cc2)C1c1cccc(Cl)c1 (configuration not stated) | -2 | -7 | -2 | 0 | 1 | x
CC(=O)Nc1ccc(N/C=C2/CCCC2=O)cc1 | 1 | 5 | 9 | 1 | 6 | x
CNc1nc(SC(C)C(=O)Nc2ccc(Cl)c(Cl)c2)nc(N2CCOCC2)n1 (configuration not stated) | -5 | -2 | -5 | -4 | -4 | x
CN1CCN(C2=NC(=O)/C(=C/c3cn[nH]c3-c3ccccc3)S2)CC1 | 2 | 3 | -10 | 2 | 0 | x
N#CCCN(C(=O)COC(=O)CSc1ccc(Cl)cc1)c1ccccc1 | x | 50* | x | x | x | 39
O=C(Cn1nc(CNc2ccc(Br)cc2)[n+]2c1CCCCC2)c1ccc([N+](=O)[O-])cc1 | -3 | 62* | 4 | 4 | 5 | 44*
COc1cc(NC(=O)CSCc2ccccc2)c(C(=O)O)cc1OC | 3 | 24 | 0 | -1 | 2 | x
CCN1C(=O)[C@H]2[C@@H](c3ccc(-c4ccc(OC)cc4)cc3)N3CCC[C@@]3(C(=O)OC)[C@H]2C1=O | -3 | 47* | -2 | -1 | 1 | 37
CCN1C(=O)[C@H]2[C@@H](c3ccc(-c4ccc(Cl)c(Cl)c4)cc3)N[C@@](C)(C(=O)OC)[C@H]2C1=O | 9 | 46* | -8 | -2 | 22 | 43
CCN(CCCNC(=O)C1c2ccccc2C(=O)N(CCOC)C1c1ccc(F)cc1)Cc1ccccc1 (configuration not stated) | 2 | 49* | -7 | -7 | 1 | 17
CNC[C@H](Cc1cccc2ccccc12)NC[C@H](CCSC)NCC1CCC(C(C)(C)C)CC1 (some centres not stated) | x | 44* | x | x | x | 34
C/C(=N\Nc1nc2ccccc2[nH]1)c1ccc2c(c1)OCO2 | 1 | 47* | -25 | -2 | -7 | 44*
Cc1noc(C)c1S(=O)(=O)Nc1ccc2c(c1)C(=O)N([C@H](C)CO)C[C@H](C)[C@@H](CN(C)C(=O)Nc1ccc(C(F)(F)F)cc1)O2 | x | 55* | x | x | x | 50*
CCOC(=O)c1c(NC(=O)COC(=O)/C=C/c2ccccc2)sc(C(=O)NC)c1C | -5 | 4 | 3 | x | -2 | x
CC(C)OC(=O)c1cc2c(ccn2C)n1CC(=O)N1CCC(Cc2ccccc2)CC1 | -1 | 44* | 4 | 2 | 7 | 38
CCSc1nnc(-c2ccccc2N=Cc2c(C)[nH]n(-c3ccccc3)c2=O)c(=O)[nH]1 | -1 | 10 | 2 | 7 | -6 | x
COc1ccc(S(=O)(=O)Nc2ccc3c(c2)C(=O)N([C@H](C)CO)C[C@H](C)[C@@H](CN(C)C(=O)Nc2ccc(C(F)(F)F)cc2)O3)cc1 | x | 45* | x | x | x | 41
O=C(N/N=C/c1ccc(N2CCOCC2)c([N+](=O)[O-])c1)c1ccc(F)cc1 | 1 | 7 | 4 | 3 | 0 | x
O=C(O)c1cc(NCc2ccc3c(c2)OCO3)ccc1N1CCOCC1 | 8 | 13 | -3 | 6 | 4 | x
COc1ccc(NC(=O)C2CCN(c3ncnc4c3nc3n4CCCCC3)CC2)cc1Cl | -1 | 17 | 3 | -2 | 7 | x
Cc1ccc(C(=O)c2coc3ccc(O)c(CN4CCN(C)CC4)c23)cc1 | -3 | 44* | -1 | 3 | 7 | 43
SMILES | LYPLA1 inh | PREPL inh | PME-1 inh | Fam108B inh | LYPLA2 counter | PREPL confirm
Cc1cc(C)n2nc(SCc3cc(=O)oc4cc(C)c(C)cc34)nc2n1 | 3 | 41 | 4 | -5 | 5 | x
Cc1c(CCOC(=O)c2cc([N+](=O)[O-])cc([N+](=O)[O-])c2)sc[n+]1CC(=O)c1ccc(Br)cc1 | 2 | 54* | 6 | 3 | 11 | 70*
Cn1c(N)c(C(=O)CSc2nc(C3CC3)n(-c3ccccc3)n2)c(=O)n(C)c1=O | 1 | 17 | 1 | x | 3 | x
O=C(c1cccc(S(=O)(=O)NCc2ccccc2)c1)N1CCN(Cc2ccccc2)CC1 | 3 | 12 | 7 | -5 | 2 | x
Cc1cc(C)n(S(=O)(=O)c2ccc3oc(=O)ccc3c2)n1 | -5 | -1 | 5 | -4 | -1 | x
Nc1c(C(=O)NCc2ccco2)c2nc3ccccc3nc2n1CCc1ccc(F)cc1 | -6 | 53* | 8 | 7 | -7 | 42
C[C@@H]1CN([C@@H](C)CO)C(=O)c2cc(NC(=O)Nc3ccc4c(c3)OCO4)ccc2O[C@H]1CN(C)S(=O)(=O)c1ccc(F)cc1 | x | 38 | x | x | x | x
COc1ccc(C(=O)/C=C2\Sc3ccccc3N2C)cc1 | 2 | 36 | 4 | 3 | -5 | x
CCCCC1=CC2=CC(=O)C(C)(OC(=O)CC)C(=O)C2=CN1CCc1c[nH]c2ccccc12 (configuration not stated) | 1 | 38 | -11 | 4 | 0 | x
CC(=O)N1CCN(c2ccc(OC[C@H]3CO[C@](Cn4ccnc4)(c4ccc(Cl)cc4Cl)O3)cc2)CC1 | -2 | 61* | -5 | 2 | 8 | 64*
Nc1cc(F)ccc1N1CCCCCC1 | -1 | 43* | -1 | 1 | 0 | 26
COc1cccc(N2CCN(c3ncnc4c3[nH]c3ccc(F)cc34)CC2C)c1 (configuration not stated) | 0 | 49* | 28* | 16 | 8 | 47*
O=C(c1ccccc1)N1CCN(c2ccc(NCc3ccc4c(c3)OCO4)cc2)CC1 | 4 | 74* | 2 | 0 | 20 | 53*
COc1ccccc1-c1nnc(C2CCN(S(=O)(=O)c3cccc([N+](=O)[O-])c3)CC2)o1 | 2 | 11 | 0 | 1 | 20 | x
Cc1ccc(-c2[nH]c3cc(C(=O)NCCCn4ccnc4)ccc3c(=O)c2O)cc1 | -7 | 55* | 18 | 6 | -6 | 30
COc1cc(OC)cc(OC(=O)C2CCN(C(=O)c3ccc(Cl)cc3)CC2)c1 | -2 | 9 | 1 | x | 18 | x
O=C(NCCCN1CCN(Cc2ccccc2)CC1)C1CCN(c2nnc(-n3cccc3)s2)CC1 | 4 | 44* | -2 | 0 | 13 | 32
CCN=C1S/C(=C/c2ccc(-c3ccc(F)cc3)o2)C(=O)N1CC | 0 | 19 | -3 | 5 | 2 | x
O=C([O-])c1ccccc1-[n+]1c(-c2ccccc2)cc(-c2ccccc2)cc1-c1ccccc1 | 8 | 56* | 0 | 7 | 6 | 46*
